Results taken from the supplement of paper PMC10681739.

target: RUNX1 (UniProt Q01196); assay: RUNX1 binding intensity (PBM fluorescence) in presence of ETS1, normalised to RUNX1-only experiment (arbitrary fluorescence units); higher = stronger binding; conditions: RUNX1 concentration 2 nM; ETS1 concentration 25 nM
Method: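 Cooperative gcPBM on 36-bp genomic probes with neighbouring ETS1 and RUNX1 sites. Recombinant human RUNX1 (2 nM) was incubated alone or with ETS1 (25 nM) and detected with anti-RUNX1 antibody plus Alexa488 secondary. Values are medians over 4 replicate spots; the RUNX1+ETS1 data were normalised to the RUNX1-only data. The probes sit in constant array flanks that are not printed.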
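Also: Full-length recombinant human ETS1 or RUNX1 bound to double-stranded 36-bp genomic probes on microarrays, detected by protein-specific primary antibody and Alexa488 secondary, spot fluorescence as median of four replicate spots.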

Sequence of RUNX1 (Q01196 whole entry): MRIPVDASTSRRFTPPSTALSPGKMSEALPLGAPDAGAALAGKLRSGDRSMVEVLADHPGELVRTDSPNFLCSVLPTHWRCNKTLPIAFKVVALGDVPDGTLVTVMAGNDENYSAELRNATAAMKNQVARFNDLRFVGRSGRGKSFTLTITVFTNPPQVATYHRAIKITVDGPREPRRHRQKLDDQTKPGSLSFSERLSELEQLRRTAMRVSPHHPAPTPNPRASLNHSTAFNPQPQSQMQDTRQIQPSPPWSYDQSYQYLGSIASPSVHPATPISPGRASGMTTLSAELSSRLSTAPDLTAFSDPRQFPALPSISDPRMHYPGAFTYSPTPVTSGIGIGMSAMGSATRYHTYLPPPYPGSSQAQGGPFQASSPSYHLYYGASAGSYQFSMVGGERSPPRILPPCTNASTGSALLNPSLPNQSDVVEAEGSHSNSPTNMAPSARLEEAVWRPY

Sequence	RUNX1 binding intensity
TCCCTAAGTCACATCCTGTGGGCAAAGGCCCTAGCA	1570
CCATCTTCATACAGGATGCTGTGGTATGTAAAACAA	1240
AAACCAGAGAGGAAGTGGCACCACATGGCCAGACTG	1140
GAGCACAGGAAAAGCTGGTGCCAACCACAAGTGCTT	971
GCAACAGCGATCCCCGGAAACCACAAGGCGAGATGT	2790
AGGGACCCGGATGTCTGGTCTGCGGCTGCTCCTCTA	1250
CCGGTCCGCTCGCCGGAAATGCGGGCTCTCCTGCCG	1240
GCTTCTTCAGCCACATCCTGACCACAGCCCAGATTC	5070
ACTGGCTTCACTTCCTCCGCGGTTCCTCGGAGCCGC	1730
AACCCCAAAACGGAAACACCGGAGCCACAAGCTGAG	1300
CCCAAGCTACGGAAGTTAAACCTCAAACATGAAATC	1410
ACGTTTCGGGGTTTCCGGGCCAGCGGTTTCGGGCGC	2050
GAGGACGCGGAAGTCCTTCTTGCGGGGCGGAGCTAG	890
GCACTGTGGGAGGAAGTGGGTATGTGGTGAGCTCTT	1560
GACTGGTTTCCTGGTTTTGATGTGGTTTAGAGAAAA	2170
GCTCTGCAGGATGTGGCTGTGACCGCAGTGAGGAGC	7480
AATATCCTGTATGTCATGCTTAAAAAGCCACAAAAC	2050
GGCCTCGGCCACATCCGGGTTCCACCGCAGATTCGG	6490
GTTGTGCTCTTTCCTGCTTCCCGCAGTTTTTTAGTT	1890
CCTGTCCGGAAGTCCTGAGAGGGAATCGCCCGCAAA	1690

Sequence	RUNX1 binding intensity
CACGGAGCCACTTCCGGCGGCTGTGGGCGCAAAACC	3120
CCCACTCCACTTCCGCCACCGCCGCAGCCGCCGCTG	5930
GGCTTCCGGCGGGGTACCCTCCTCTGTGGGCGGGGC	1750
CGACAGAGGACACTTCCTTTTGCGGGTGGCGGCGAA	1460
TTCAACAGGATGTGGGAACTTGACTCTCGCCGCAAA	3720
GGACCGGAAGTAGGTTTCTACCCGACCGCATTTTAC	2740
ACCAGAACAGGAAATGTTAGTGGTTGAGTTAACGGT	1260
GTTCAGCGGACGGCTTCCTGCGGCTTGCTGGGGCCG	1000
GAAAACTAAGCAGGATGTGGTCTCGGCTGGAGCCTG	2020
ACTTGACTTCCTGTGGGGTGTGTGGTGTCTGCACTT	2010
TGTCCACCTCTACGGAAGTGCGCCGCAGTCCGCCAG	908
TTAGGCAGAGCTCATTTCCGCCCACATCAAAAGTAA	1110
GGCTGCGACTTCCGGACTGCTCCTGGCCGCAGGGGG	1370
AGCACAAACCCAGGATGTGGTAAATGAAATGAAAAA	1460
GGGTGCAGACGGGAAGTTGCGGCTGCCAGCGAAGCT	1270
GCACTGTAGGCAGGATGTGGGCAGGGGAAACTCAGG	2870
GCCTGAAGGACTTCCGGGAACCGCAAAGCACGGTGT	3430
TGCAGCTTCCTGTCTGAGGCTTTGTGGTCCTTTCAT	2480
TACATCTTCAGAGGAAGTGGGTTTGTGTATCTTTGA	1380
CATGGTGGTGACGCAGGATGTGGTGGTGGTGTAGAA	937
